Screening data (PubChem BioAssay)
Hits are enriched below; roughly 2.2% of the tested compounds scored in any of these assays.
TLR9-MyD88 inh: inhibitors of TLR9-MyD88 association in cells, primary screen, cell-based, CHO, BLA complementation, fluorescence; CCF4 FRET ratio; Toll-like receptor 9 (Homo sapiens) + Myeloid differentiation primary response protein …; 340,000 compounds, 0.21% hits; inhibition, % at 4.98 µM; AID 504734, 2011;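 active = inhibition above the mean over all tested compounds plus 3 SD, cut at about 21% in these data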
NOD2 RIPK2 PPI: NOD2-RIPK2 binding disruptors in cells, primary screen, fluorescence, CHO cells, BLA complementation | 360,000 compounds, 0.38% hits | inhibition, % at 4.98 µM | Receptor-interacting serine/threonine-protein kinase 2 (Homo sapiens), O43353 | AID 624267, 2012 | CCF4 ratio; in the data active = inhibition above about 21%
ANO1 block: TMEM16A chloride channel inhibitors, primary screen, cell-based, HTS; HEK293 TMEM16A/YFP iodide influx fluorescence, ionomycin; normalized B-score (activity score, 25-100; higher = stronger inhibition) at 10 µM; 310,000 compounds, 1.2% hits; AID 588511, 2011;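 active = ratio plate-corrected score three or more library SD toward inhibition, starting fluorescence score within five deviations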;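 note: score derived from kinetic fluorescence span divided by baseline fluorescence per well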
ANO1 activ: TMEM16A chloride channel activators or potentiators, primary screen, cell-based, HTS; HEK293 TMEM16A/YFP-H148Q/I152L, iodide quench fluorescence; hits give low values; Anoctamin-1 (Mus musculus), Q8BHY3; 340,000 compounds, 0.3% hits; B-score at 10 µM; AID 623877, 2012;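 active = fluorescence-ratio B-score plate-corrected deviation score at least 3 library SD below zero, with starting fluorescence score within 5 deviations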;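 note: channel opened by trigger with iodide after compound preincubation; score built on the fluorescence ratio of max minus min over baseline; more negative score means more quench and so TMEM16A activation or potentiation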
TLR4-MyD88 BLA: inhibitors of TLR4-MyD88 association in cells, primary screen, cell-based, HeLa CL3-4, BLA complementation, FRET ratio; HeLa CL3-4 TLR4/MyD88 BLA complementation; Toll-like receptor 4 (Homo sapiens) + Myeloid differentiation primary response protein …; 200,000 compounds, 0.18% hits; inhibition, % at 8.4 µM; in the data active = inhibition above about 25%
GRK2 inh: compounds blocking aptamer binding on GRK2 – biochemical, human GRK2, bead flow cytometry, HTS, primary screen. 330,000 compounds, 0.59% hits. FAM-aptamer displacement from GRK2. inhibition of aptamer binding, % at 10 µM. AID 488847, 2010. Beta-adrenergic receptor kinase 1 (Homo sapiens), P25098;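 active = inhibition of aptamer binding above 40%, roughly 3 SD of noise, on plates passing a quality check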;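 note: median bead fluorescence of bound FAM aptamer so fluorescent compounds give negative values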
TMEM16A reconf: TMEM16A chloride channel inhibitors, confirmation, cell-based, re-confirmation | shares compounds with ANO1 block | HEK293 TMEM16A/YFP-H148Q, iodide quench fluorescence; ionomycin added to raise cell calcium | inhibition, % at 10 µM | 2,300 compounds, 39% hits;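 active = mean duplicate percent inhibition, scaled so buffer wells are 0 and the reference blocker 100, over three buffer SD above buffer mean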
TMEM16A Ca cntr: calcium mobilization in TMEM16A/YFP HEK293 cells, confirmation, counter-screen for TMEM16A inhibitor project. shares compounds with ANO1 block. Fluo4 calcium mobilization. calcium response (% of ionomycin), % at 10 µM. 2,300 compounds, 2% hits;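 active = duplicate-averaged calcium signal over 20% of the ionomycin maximum, relative to buffer baseline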;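 note: each well's signal is peak minus trough fluorescence divided by its pre-addition baseline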
Parental YFP cnt: iodide YFP quench changes in parental YFP-HEK293, counter-screen for TMEM16A inhibitor project, cell-based | shares compounds with ANO1 block | ionomycin | YFP ratio F(max-min)/F0 at 10 µM | 2,300 tested, under 10 active | AID 652233, 2013;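 active = yellow fluorescent protein signal ratio exceeding the buffer control mean by over 5 SD of those controls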;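 note: ratio is mean of duplicate wells from kinetic YFP trace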
ClC-1 inh: ClC-1 chloride channel inhibition, selectivity assay for TMEM16A inhibitor project, cell-based, voltage-dependent ClC-1 | shares compounds with ANO1 block | CHO ClC-1-YFP, iodide influx fluorescence quench; iodide control reads 0, buffer control 100 | 2,300 tested, under 10 active | AID 652236, 2013 | ratio percent, % at 10 µM;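 active = duplicate-mean ratio percent above the mean of iodide-only control wells, which defines zero, plus 5 of their SD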;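 note: higher percent means stronger block of ClC-1 iodide influx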
Of the large screens only hits and unclear results are named; the others gave an inactive call (follow-up assays come after a bar, where shown).

Cc1nnsc1C(=O)NC1CCCc2c1cnn2-c1ccccc1F (centres undefined)	ANO1 block 100 (no result: TLR4-MyD88 BLA) | TMEM16A reconf inactive | TMEM16A Ca cntr inactive | Parental YFP cnt inactive | ClC-1 inh inactive
COc1ccc(-n2c(C)cc(C(=O)COC(=O)Cn3cnc4ccccc43)c2C)cc1	ANO1 block 100 | TMEM16A reconf 23.0% | TMEM16A Ca cntr inactive | Parental YFP cnt inactive | ClC-1 inh inactive
COC(=O)c1cc(=O)n(Cc2cccs2)c(=NCc2cccs2)s1	ANO1 block 25 | TMEM16A reconf inactive | TMEM16A Ca cntr inactive | Parental YFP cnt inactive | ClC-1 inh inactive
CCC(C)C(=O)Nc1ccc(S(=O)(=O)N2CCCC2)cc1 (centres undefined)	none (no result: TLR4-MyD88 BLA)
CC(C)Cn1c(N)c(C(=O)COC(=O)CC23CC4CC(CC(C4)C2)C3)c(=O)n(C)c1=O	ANO1 block 25 | TMEM16A reconf 34.5% | TMEM16A Ca cntr inactive | Parental YFP cnt inactive | ClC-1 inh inactive
COc1ccc(CCC(=O)Nc2ccc3c(c2)OCO3)cc1OC	none (no result: TLR4-MyD88 BLA)
CCOC(=O)N1CCN(c2cc(=O)n(-c3ccccc3Cl)c(=O)[nH]2)CC1	none
Cc1c(NS(=O)(=O)c2cccs2)cccc1-c1nc2cccnc2s1	none (no result: TLR4-MyD88 BLA)
N#CC1=C(N)Oc2cc(O)c(C=Nc3ccccc3)cc2C1c1ccccc1 (centres undefined)	none | TMEM16A reconf inactive | TMEM16A Ca cntr inactive | Parental YFP cnt inactive | ClC-1 inh inactive
CC(C)OC(=O)C(CC(=O)O)NCc1ccccc1 (centres undefined)	none | TMEM16A reconf inactive | TMEM16A Ca cntr inactive | Parental YFP cnt inactive | ClC-1 inh inactive
Cc1ccc([N+](=O)[O-])cc1NC(=O)c1ccc2c(c1)OCO2	none
CN(C)S(=O)(=O)c1cccc(COC(=O)c2ccc(Cl)cc2O)c1	ANO1 block 100 (no result: TLR4-MyD88 BLA) | TMEM16A reconf 28.5% | TMEM16A Ca cntr inactive | Parental YFP cnt inactive | ClC-1 inh inactive
O=C(CSc1ccc2nnc(CCNS(=O)(=O)c3ccccc3)n2n1)Nc1nc2ccccc2s1	none
COc1ccccc1-c1nnc(SCC(=O)Nc2ccc(Cl)cc2Cl)o1	none
CCCN(CCC)CC(O)Cn1cc(/C=C/C(=O)c2ccccc2)c2ccccc21 (centres undefined)	none (no result: ANO1 block, GRK2 inh)
Cc1ccccc1-c1nc2sc3c(c2c(=O)n1N)CCCC3	none
COCCNC(=O)CC(=O)N/N=C/c1ccc(C(=O)OC)cc1	none
C#CCOCCOCCOCCNc1nc(N2CCN(C(=O)[C@H](CCCCN)n3cc(CC(C)O)nn3)CC2)nc(N2CCN(C(=O)[C@H](Cc3ccc(O)cc3)n3cc(CCO)nn3)CC2)n1 (some centres undefined)	none (no result: ANO1 block, TLR4-MyD88 BLA, GRK2 inh)
O=C(COC(=O)c1cc[n+]([O-])cc1)Nc1ccc(SC(F)F)cc1	none (no result: TLR4-MyD88 BLA)
C=CCN(c1ccccc1)S(=O)(=O)c1cccc(C(=O)Nc2ccncc2)c1	ANO1 block 100 (no result: TLR4-MyD88 BLA) | TMEM16A reconf 20.5% | TMEM16A Ca cntr inactive | Parental YFP cnt inactive | ClC-1 inh inactive
CC1=C(C(=O)OCc2ccccc2)C(c2ccc(-c3ccccc3)cc2)NC(=O)N1CCCCCC(=O)O (centres undefined)	ANO1 block 100 | TMEM16A reconf 31.0% | TMEM16A Ca cntr inactive | Parental YFP cnt inactive | ClC-1 inh inactive
COCCCn1cc(CN(C)C2CN(Cc3cn(CCCOC)nn3)S(=O)(=O)C2)nn1 (centres undefined)	none (no result: TLR9-MyD88 inh, ANO1 block, ANO1 activ, TLR4-MyD88 BLA, GRK2 inh)
S=C(NCC1CCCO1)Nc1ccc(Nc2ccccc2)cc1 (centres undefined)	ANO1 block 100 | TMEM16A reconf inactive | TMEM16A Ca cntr inactive | Parental YFP cnt inactive | ClC-1 inh inactive
CCOc1ccc(CCNC(=O)c2ccc(N3CCCC3=O)cc2)cc1OCC	ANO1 block 25 | TMEM16A reconf inactive | TMEM16A Ca cntr inactive | Parental YFP cnt inactive | ClC-1 inh inactive
COc1ccc(OC)c(S(=O)(=O)Nc2ccccc2C(F)(F)F)c1	none
CCCOc1ccccc1OCC(=O)Nc1cccc(S(=O)(=O)NC2=NCCC2)c1	none (no result: ANO1 block, TLR4-MyD88 BLA, GRK2 inh)
Cc1cc(Cl)ccc1OCc1nc(-c2ccc(O)cc2)n[nH]1	ANO1 block 25 | TMEM16A reconf 26.0% | TMEM16A Ca cntr inactive | Parental YFP cnt inactive | ClC-1 inh inactive
CCOCCCNC(=S)Nc1ccc2nc(N3CCOCC3)cc(C)c2c1	none (no result: TLR4-MyD88 BLA)
COC(=O)C1CCN(c2cc(=O)n(-c3ccccc3Cl)c(=O)[nH]2)CC1	ANO1 block 100 | TMEM16A reconf inactive | TMEM16A Ca cntr inactive | Parental YFP cnt inactive | ClC-1 inh inactive
O=C(CSc1ccccn1)N1CCN(c2cccc(Cl)c2)CC1	ANO1 block 25 | TMEM16A reconf inactive | TMEM16A Ca cntr inactive | Parental YFP cnt inactive | ClC-1 inh inactive
CCCc1ccc(S(=O)(=O)N2CCN(C(=O)CN3C(=O)NC(C)(C4CC4)C3=O)CC2)cc1 (centres undefined)	none (no result: ANO1 block, ANO1 activ, TLR4-MyD88 BLA, GRK2 inh)
COc1c(C(O)CC(C)C)ccc2c1C(=O)OCc1cc(C)cc(O)c1O2 (centres undefined)	ANO1 block 25 | TMEM16A reconf 22% | TMEM16A Ca cntr inactive | Parental YFP cnt inactive | ClC-1 inh inactive
CCOC(=O)N1CCN(C(=O)C2CCCN(Cc3nc(-c4ccc(Cl)cc4)oc3C)C2)CC1 (centres undefined)	ANO1 block 25 | TMEM16A reconf inactive | TMEM16A Ca cntr inactive | Parental YFP cnt inactive | ClC-1 inh inactive
Cc1cccnc1CN1CCN(C(=O)c2cc(COc3ccc4ncccc4c3)on2)CC1	ANO1 block 25 | TMEM16A reconf 22.0% | TMEM16A Ca cntr inactive | Parental YFP cnt inactive | ClC-1 inh inactive
COc1cccc2c1OC[C@@H](CO)[C@H]2N(C)C(=O)Nc1ccc(Cl)cc1Cl	none | TMEM16A reconf inactive | TMEM16A Ca cntr inactive | Parental YFP cnt inactive | ClC-1 inh inactive
O=C(c1cc(COc2c(F)cccc2F)on1)N1CCC(c2ccncc2)CC1	ANO1 block 25 | TMEM16A reconf inactive | TMEM16A Ca cntr inactive | Parental YFP cnt inactive | ClC-1 inh inactive
NC(=O)c1c(NC(=O)c2ccc([N+](=O)[O-])o2)sc2c1CCCC2	none (no result: TLR4-MyD88 BLA)
CCN(c1ccccc1)S(=O)(=O)c1cc(NC(=O)COC(=O)C2CC2)ccc1Cl	ANO1 block 100 | TMEM16A reconf inactive | TMEM16A Ca cntr inactive | Parental YFP cnt inactive | ClC-1 inh inactive
